Compounds with a hit are over-represented: about 19% of the library has one in this group of screens.
DT40 TDP1 no CPT: qHTS for Inhibitors of human tyrosyl-DNA phosphodiesterase 1 (TDP1): qHTS in cells in absence of CPT; Potency, µM (titrated, usually from 46.2 µM), actives largely listed as inhibitors; DT40 Tdp1-/- hTDP1 cells, no CPT, ATP luminescence, 48 h; 420,000 tested, 15% active; AID 686978, 2013; note: nearly all actives have a fitted effect of over 55% in size
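No-CPT arm: Tdp1-/-;hTDP1 DT40 cells (400/well) plus compounds, incubated ≥48 hr at 37 °C. Readout CellTiter-Glo luminescence.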
HT1080NT lethal: kills 2HG-producing HT-1080-NT fibrosarcoma cells; Potency, µM (series often up to 46.1 µM), actives largely listed as cytotoxic; 360,000 tested, 1.6% active; AID 686970; HT-1080-NT fibrosarcoma viability, CellTiter-Glo ATP luminescence, 48 h;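 note: NT is the 2HG producing partner of a matched IDH1 knockdown line; nearly all actives have a fitted effect of over 55% in size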
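Compounds were tested in concentration-response format on HT-1080-NT cells for 48 hours at 37 degrees C. Cell viability came from CellTiter-Glo luminescence; curves were classified by r2, response magnitude and activity.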
TDP1 cell CPT: growth inhibition of DT40 Tdp1-/-;hTDP1 cells with camptothecin (screen for TDP1 inhibitors); chicken DT40 Tdp1-/-;hTDP1 cells + 20 nM CPT, ATP luminescence, 48 h; 420,000 tested, 12% active; Potency, µM (series often up to 46.2 µM), usual class: inhibitors; note: nearly all actives have a fitted effect of over 55% in size
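Chicken DT40 Tdp1-/- cells stably complemented with human TDP1 were seeded at 400 cells/well in medium containing 20 nM camptothecin, exposed to pin-transferred compounds, and grown at 37 °C for at least 48 hr. Viability was read as ATP luminescence.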
HT1080 IDH1KD tx: kills HT-1080 cells with IDH1 knockdown; 360,000 tested, 2% active; HT-1080 IDH1 knockdown viability, ATP luminescence, 48 h; Potency, µM (doses to about 46.1 µM), most hits filed as cytotoxic
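CellTiter-Glo luminescence after 48 h compound exposure at 37 degrees C of IDH1-knockdown HT-1080 cells in 5% FBS RPMI. %Activity scaled between DMSO wells and cell-free media wells, with curves fitted and assigned curve classes.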
IL1B secr inh: inflammasome signaling inhibition, IL-1 beta readout. activity change, % at 57.5 µM. AID 743279. 360,000 tested, 4.7% active. THP-1 LPS/ATP IL-1B secretion, AlphaLISA, 16 h; stronger effect = lower value; in the data active = activity change below about -50%; inconclusive = mostly about -30% to -49%
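Secreted IL-1B measured by AlphaLISA bead assay after 16 h compound exposure of THP-1 cells; compounds (final up to 57.5 uM) added 1 h before LPS (250 ng/mL) and ATP (1.25 mM) stimulation; lower signal means less secretion.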
Each line names hits and unclear results; the compound was inactive in the other large screens; ! = repeats disagree. Unless noted, calls come from the whole dose curve; as a rule, active = well fitted curve in the direction sought with a large enough effect; inconclusive = small, poorly fitted or top-dose-only effect, or another doubt; inactive = no such curve, though single readings can be large; an effect the other way counts as inactive or inconclusive.

C[C@]12CCC3[C@@H](CCC4=CC(=O)CC[C@@]43CO)C1CCC2=O (some centres not stated)	TDP1 cell CPT inconclusive
CNCCc1ccc(OC)c(OC)c1	none
COC(=O)C1=C(N)Oc2cc(C)oc(=O)c2C12C(=O)Nc1ccccc12 (configuration not stated)	DT40 TDP1 no CPT 16µM, TDP1 cell CPT inconclusive
O=C(c1ccc(-c2ccccc2)c(F)c1)C1CCCN(CCO)C1 (configuration not stated)	DT40 TDP1 no CPT inconclusive, HT1080NT lethal inconclusive, TDP1 cell CPT inconclusive, HT1080 IDH1KD tx inconclusive, IL1B secr inh -75
COc1cc2c(c(OC)c1OC)-c1ccc(O)c(=O)cc1[C@@H](NC(C)=O)CC2	DT40 TDP1 no CPT 6.5µM, HT1080NT lethal 6.5µM, TDP1 cell CPT 5.2µM, HT1080 IDH1KD tx 5.2µM
CC(C(=O)c1c[nH]c2ccccc12)N1CCOCC1 (configuration not stated)	none
CCOC(=O)C1(CCc2ccccc2)CCN(Cc2ccc(NC(C)=O)cc2)CC1	DT40 TDP1 no CPT inconclusive, TDP1 cell CPT inconclusive
Cc1ccc(NC(=S)NC2CC3CCC(C2)N3Cc2ccco2)cc1C (configuration not stated)	DT40 TDP1 no CPT inconclusive, TDP1 cell CPT inconclusive, HT1080 IDH1KD tx inconclusive
O=C(CN1C2CCC1CC(O)(c1cccnc1)C2)Nc1ccc2c(c1)OCO2 (configuration not stated)	none
Cc1ccc(Cn2c(NCCCn3ccnc3)nc3c2c(=O)n(C)c(=O)n3C)cc1	DT40 TDP1 no CPT inconclusive, TDP1 cell CPT inconclusive
Cc1cccc(N2C(=O)NC(=O)/C(=C\c3cc(C)n(-c4sc5c(c4C#N)CCCC5)c3C)C2=O)c1C	DT40 TDP1 no CPT inconclusive, HT1080NT lethal inconclusive, TDP1 cell CPT inconclusive, HT1080 IDH1KD tx 16.4µM, IL1B secr inh -137.9
CC(CO)NC(=O)C1C=C2c3cccc4[nH]cc(c34)C[C@H]2N(C)C1 (some centres not stated)	none (no result: HT1080NT lethal, HT1080 IDH1KD tx, IL1B secr inh)
CCOC(=O)c1ccc(N2C(=O)c3n[nH]c(-c4cccs4)c3C2c2ccc(OC)cc2OC)cc1 (configuration not stated)	DT40 TDP1 no CPT 20.6µM, TDP1 cell CPT 23.1µM (no result: HT1080NT lethal, HT1080 IDH1KD tx, IL1B secr inh)
Fc1c(F)c(F)c(N2CCNCC2)c(F)c1F	none
O=c1c2ccccc2nc(/C=C/c2ccc(O)cc2)n1-c1ccccc1O	DT40 TDP1 no CPT inconclusive, TDP1 cell CPT inconclusive, IL1B secr inh inconclusive
COC(=O)C1=C(c2cccc(OC)c2OC)C[C@@H]2CC[C@H]1N2C(=O)NCCO	none
CC(C)NC(=O)N1CCCC2(CCN(C(=O)Oc3ccccc3)CC2)C1	DT40 TDP1 no CPT inconclusive (no result: HT1080NT lethal, HT1080 IDH1KD tx, IL1B secr inh)
Cc1ccc2c(c1Cl)NC(C(=O)O)C1CC(Sc3ccccc3[N+](=O)[O-])C(Cl)C21 (configuration not stated)	none
COCCOC(=O)C1=C(C)OC(N)=C(C(=O)OC)C12C(=O)Nc1ccccc12 (configuration not stated)	none
O=c1c2ccccc2nc(/C=C/c2ccccc2)n1-c1ccc(O)cc1	DT40 TDP1 no CPT 23µM, HT1080NT lethal inconclusive, TDP1 cell CPT inconclusive, HT1080 IDH1KD tx inconclusive, IL1B secr inh inconclusive
CCN(CC)CCc1c[nH]c2ccccc12	none (no result: HT1080NT lethal, HT1080 IDH1KD tx, IL1B secr inh)
Cc1csc(NC(=O)C2CCCN(S(=O)(=O)c3ccc4c(c3)oc(=O)n4C)C2)n1 (configuration not stated)	DT40 TDP1 no CPT inconclusive, TDP1 cell CPT inconclusive
COc1ccc(Cl)cc1C(=O)C1CCCN(CCO)C1 (configuration not stated)	none
COP(=S)(OC)Oc1cc(Cl)c(Cl)cc1Cl	none (no result: HT1080NT lethal, HT1080 IDH1KD tx, IL1B secr inh)
O=c1c2ccccc2nc(/C=C/c2ccc(F)cc2)n1-c1ccccn1	DT40 TDP1 no CPT 18µM, TDP1 cell CPT inconclusive
O=[N+]([O-])c1ccc(C2[C@H]3C(c4ccccc4)=NC4(CCCCC4)N23)cc1 (some centres not stated)	TDP1 cell CPT inconclusive
COc1cc(CN2CCc3nc(N4CCN(c5ccccc5F)CC4)ncc3C2)ccc1OC(C)C	TDP1 cell CPT inconclusive (no result: HT1080NT lethal, HT1080 IDH1KD tx, IL1B secr inh)
COc1ccccc1-n1c(O)c(/C=N/N2CCCCC2)c(=O)n(-c2ccccc2OC)c1=S	none
CCOC(=O)C1(C)CCCN1C(=O)c1cccs1 (configuration not stated)	HT1080NT lethal inconclusive
C=CCc1ccc(OCCn2nnc3ccccc32)c(OC)c1	DT40 TDP1 no CPT 8.2µM, TDP1 cell CPT 10µM
CC[C@H](C)[C@H]1O[C@]2(C=C[C@@H]1C)C[C@@H]1C[C@@H](C/C=C(\C)[C@@H](O[C@H]3C[C@H](OC)[C@@H](O[C@H]4C[C@H](OC)[C@@H](O)[C@H](C)O4)[C@H](C)O3)[C@@H](C)/C=C/C=C3\CO[C@@H]4[C@H](O)C(C)=C[C@@H](C(=O)O1)[C@]34O)O2	DT40 TDP1 no CPT 16.4µM, TDP1 cell CPT inconclusive (no result: HT1080NT lethal, HT1080 IDH1KD tx, IL1B secr inh)
CCCCCCCCCC[N+](C)(C)CCCCCCCCCC	DT40 TDP1 no CPT 0.94µM, TDP1 cell CPT 1.3µM (no result: HT1080NT lethal, HT1080 IDH1KD tx, IL1B secr inh)
COc1cc2c(c(OC)c1OC)-c1ccc(O)cc1[C@@H](NC(C)=O)CC2	DT40 TDP1 no CPT 0.16µM, HT1080NT lethal 0.033µM, TDP1 cell CPT 0.23µM, HT1080 IDH1KD tx 0.016µM
C[C@]12C=CC(=O)C=C1C=C[C@@H]1C2CC[C@]2(C)C(=O)CCC12 (some centres not stated)	DT40 TDP1 no CPT inconclusive, TDP1 cell CPT inconclusive
COCC#CCN1CCCCC1c1cccnc1 (configuration not stated)	none (no result: HT1080NT lethal, HT1080 IDH1KD tx, IL1B secr inh)
CN1CCCC(C(=O)c2ccc(-c3ccccc3)cc2)C1 (configuration not stated)	DT40 TDP1 no CPT 18µM, TDP1 cell CPT inconclusive
CCOC(=O)C1(CCOc2ccccc2)CCN(Cc2ccc(C)s2)CC1	DT40 TDP1 no CPT 7.31µM, TDP1 cell CPT inconclusive, HT1080 IDH1KD tx inconclusive, IL1B secr inh -96.3
CCN(CC)C(=O)c1ccc2c(c1)C1C(Cl)C(Sc3ccccc3[N+](=O)[O-])CC1C(C(=O)O)N2 (configuration not stated)	DT40 TDP1 no CPT 21µM, TDP1 cell CPT inconclusive, IL1B secr inh inconclusive
Cn1c(=O)oc2cc(S(=O)(=O)N3CCCC(C(=O)N4CCN(c5cccc(Cl)c5)CC4)C3)ccc21 (configuration not stated)	DT40 TDP1 no CPT 8.2µM, TDP1 cell CPT 9.2µM (no result: HT1080NT lethal, HT1080 IDH1KD tx, IL1B secr inh)
Oc1ccc(-c2cccnc2)cc1CNC1CN2CCC1CC2 (configuration not stated)	none (no result: HT1080NT lethal, HT1080 IDH1KD tx, IL1B secr inh)
CCOC(=O)c1ccc(NC(c2ccc(N(C)C)cc2)P(=O)(OC(C)C)OC(C)C)cc1 (configuration not stated)	DT40 TDP1 no CPT 29µM, TDP1 cell CPT inconclusive
COc1cc(CN2CCc3nc(N4CCN(c5ncccn5)CC4)ncc3C2)cc(OC)c1OC	DT40 TDP1 no CPT 8.2µM, TDP1 cell CPT 8.2µM (no result: HT1080NT lethal, HT1080 IDH1KD tx, IL1B secr inh)
O=C1C=C(N2CC2)c2ccccc2C1=O	DT40 TDP1 no CPT inconclusive, HT1080NT lethal 23µM, TDP1 cell CPT inconclusive, HT1080 IDH1KD tx inconclusive
COc1ccc(C(Nc2cccc([N+](=O)[O-])c2)P(=O)(OC(C)C)OC(C)C)cc1 (configuration not stated)	DT40 TDP1 no CPT 16µM, TDP1 cell CPT 16µM
COC[C@H]1OC(=O)c2coc3c2[C@@]1(C)C1=C(C3=O)C2CCC(=O)[C@@]2(C)C[C@H]1OC(C)=O (some centres not stated)	DT40 TDP1 no CPT 0.631µM, HT1080NT lethal inconclusive, TDP1 cell CPT 1µM, HT1080 IDH1KD tx inconclusive (no result: IL1B secr inh)

Screening results (PubChem BioAssay)
